This note sets out measurements from PubChem BioAssay (Tox21).

Results filed as inconclusive are left out. The source holds several records for some structures; these can differ, active in one and inactive in another. Active and inactive are the calls of the source. Unless noted, the call rests on the fitted dose curve.

Experiment [1] in a line: Nuclear factor erythroid 2-related factor 2/antioxidant responsive element (Nrf2/ARE) small molecule agonists: luciferase reporter gene qHTS assay in human keratinocytes (AID 1919969). Further: nearly all actives have a fitted effect of over 35% in size. Further: potency means the concentration at half of the fitted maximal effect.
In experiment [2] the target is Gonadotropin-releasing hormone receptor (Homo sapiens) (UniProt P30968). Nature of the experiment: Human gonadotropin-releasing hormone receptor (GnRHR) small molecule agonists, calcium flux assay in GnRHR-HEK293 cells (AID 1920063). Further: nearly all actives have a fitted effect of over 35% in size. Further: potency means the concentration at half of the fitted maximal effect. In a few lines: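 Agonist mode: compounds at 15 concentrations, in triplicate, went onto calcium dye-loaded GnRHR-HEK293 cells. Intracellular calcium was then followed as 480/540 nm fluorescence at 1 s intervals over 3 min.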

Experiment [3] concerns the target KiSS-1 receptor (Homo sapiens) (UniProt Q969F8). Nature of the experiment: Human kisspeptin (KISS1R) small molecule agonists, calcium flux assay in KISS1R-HEK293 cells (AID 1920064; active means well fitted activation curve with a large enough effect in the repeat runs; further: potency means the concentration at half of the fitted maximal effect). Put shortly:
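Agonist mode: intracellular calcium rise tracked at 1 s intervals over 3 min (480/540 nm) immediately after compound addition to dye-loaded KISS1R-HEK293 stable cells. Each compound tested at 15 concentrations in triplicate.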

Experiment [4] is described as follows: G protein-coupled receptor (GPCR) small molecule agonists, calcium flux assay: HEK293 wild type cell line counter screen (AID 1920065). Further: potency means the concentration at half of the fitted maximal effect. Put shortly: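 Calcium flux counter screen: compound added in agonist mode at 15 concentrations in triplicate to dye-loaded parental HEK293 cells. Fluorescence (480/540) read kinetically for 3 min; ATP served as positive control.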

Experiment [5] is described as follows: p53 small molecule agonists, cell-based qHTS assay with human liver microsomes: qHTS cell viability counter screen (AID 1963579). Further: nearly all actives have a fitted effect of over 45% in size. In a few lines: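 Metabolically activated exposure: compounds, human liver microsomes and NADPH (0.5 mg/mL final apiece) were added to p53RE-bla cells seeded 5 h earlier, left 16 h at 37 C, and then assessed for viability by CellTiter-Glo luminescence.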

A short description of experiment [6]: p53 small molecule agonists, cell-based qHTS assay with rat liver microsomes: qHTS cell viability counter screen (AID 1963580). Further: nearly all actives have a fitted effect of over 45% in size. Further: potency means the concentration at half of the fitted maximal effect. In a few lines:
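After the beta-lactamase ratio was read, CellTiter-Glo was added to the same wells and luminescence measured at 30 min; cells had been treated 16 h at 37 C with compounds, rat liver microsomes and NADPH (0.5 mg/mL final each).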

A short description of experiment [7]: p53 small molecule agonists, cell-based qHTS assay: qHTS cell viability counter screen (AID 1963581). Further: nearly all actives have a fitted effect of over 45% in size. Put shortly: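 Counter screen read by CellTiter-Glo luminescence (ATP content, 30 min at room temperature), run in the same wells as the beta-lactamase reporter read. HCT-116 p53RE-bla cells saw compounds for 16 h at 37 C.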
The target of experiment [8] is 5-hydroxytryptamine receptor 2A (Homo sapiens) (UniProt P28223). The experiment can be described thus: 5-hydroxytryptamine receptor 2A (HTR2A) small molecule antagonists, cell-based qHTS assay (AID 1963586). Further: nearly all actives have a fitted effect of over 45% in size. In a few lines: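 CHO cells stably expressing human HTR2A were plated for 18 h at 37 C, then loaded with calcium dye for 1 h. Compounds were preincubated 5 min at room temperature before DOI (4 nM solution) was added. Kinetic fluorescence was read for 3 min.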

The target of experiment [9] is Muscarinic acetylcholine receptor M1 (Homo sapiens) (UniProt P11229). Nature of the experiment: Cholinergic receptor muscarinic 1 (CHRM1) small molecule antagonists, cell-based qHTS assay (AID 1963588). Further: nearly all actives have a fitted effect of over 40% in size. In a few lines:
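Compounds were tested at 15 concentrations in three independent runs. Dye-loaded CHRM1-CHO cells were exposed 5 min at room temperature before stimulation by acetylcholine added at 50nM. Intracellular calcium was read kinetically on FDSS for 3 min.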

Experiment [10] shares this target. Nature of the experiment: Cholinergic receptor muscarinic 1 (CHRM1) small molecule agonists, cell-based qHTS assay (AID 1963589). Further: nearly all actives have a fitted effect of over 35% in size. Further: potency means the concentration at half of the fitted maximal effect. In a few lines: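 Agonist-mode calcium-flux screen: compounds at 15 concentrations, three independent runs, were pin-transferred onto dye-loaded human CHRM1-CHO cells. Fluorescence was then recorded kinetically every second over minutes.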

Experiment [11] is described as follows: cAMP Responsive Elements (CRE) small molecule agonists, cell-based qHTS assay (AID 1963590). In a few lines: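 Agonist mode: compound added to CRE-bla HEK 293T cells (2,000/well, 18 h after plating) for 3 h at 37 C/5% CO2. Reporter activity detected via FRET beta-lactamase substrate, 2 h room-temperature loading.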
Experiment [12] in a line: cAMP Responsive Elements (CRE) small molecule antagonists, cell-based qHTS assay (AID 1963591; active means well fitted inhibition curve with a large enough effect in the signal ratio in the repeat runs, not every such curve was filed as active; the % refers to the signal ratio). Put shortly: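 Antagonist mode: compounds are added alongside the adenylyl cyclase activator NKH477 (0.25 uM final) to CRE-bla HEK293T cells for 3 h. LiveBLAzer FRET substrate, 2 h at room temperature, reports bla expression.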
The target of experiment [13] is Beta-2 adrenergic receptor (Homo sapiens) (UniProt P07550). Nature of the experiment: Adrenergic beta2 receptor (ADRB2) small molecule antagonists, cell-based qHTS assay (AID 1963592). Further: nearly all actives have a fitted effect of over 50% in size. Further: potency means the concentration at half of the fitted maximal effect. Put shortly:
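Assay format: CHO-ADRB2 cells, 18-20hr seeding at 37C/5% CO2, then compound plus 1nM isoproterenol agonist mix for 0.5hr RT. Homogeneous time-resolved fluorescence cAMP detection after 1hr, expressed as 665/615 nm ratio.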

Experiment [14] shares this target. The experiment can be described thus: Adrenergic beta2 receptor (ADRB2) small molecule agonists, cell-based qHTS assay (AID 1963593).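 Further: CHO cells stably overexpressing human ADRB2.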 In a few lines: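 CHO cells stably over-expressing ADRB2 were plated overnight at 37C, then dosed with compounds plus a stimulation mix containing 100uM IBMX and 25uM Ro-20-1724 for 0.5hr at room temperature. cAMP was measured by HTRF competition, 1hr.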

The target in experiment [15] is D(2) dopamine receptor (Homo sapiens) (UniProt P14416). The experiment can be described thus: Dopamine D2 receptor (DRD2) small molecule agonists, cell-based qHTS assay (AID 1963594). Further: nearly all actives have a fitted effect of over 35% in size. Further: potency means the concentration at half of the fitted maximal effect. In a few lines:
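HEK293 cells stably expressing human DRD2, pre-treated with PDE inhibitor Ro20-1724 (0.1 mM final) and compound 10 min at room temperature, then stimulated with NKH477 (200nM […]) for 30 min. cAMP read by HTRF (665/620 nm).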

The target is the same in experiment [16]. The experiment can be described thus: Dopamine D2 receptor (DRD2) small molecule antagonists, cell-based qHTS assay (AID 1963595; active means well fitted inhibition curve with a large enough effect in the signal ratio in the repeat runs, with a control signal flat; the % refers to the signal ratio; further: potency means the concentration at half of the fitted maximal effect). Put shortly: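 Cells were plated and grown for 24 h at 37 °C. Ro20-1724 (0.1 mM final) went in first, then compound for 10 min. NKH477 (200 nM) with quinpirole (12 nM) followed for 30 min at RT, then HTRF detection reagents for 1 h.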

In experiment [17] the target is 5-hydroxytryptamine receptor 2A (Homo sapiens) (UniProt P28223). The experiment can be described thus: 5-hydroxytryptamine receptor 2A (HTR2A) small molecule agonists, cell-based qHTS assay (AID 1963587). Further: nearly all actives have a fitted effect of over 30% in size. Further: potency means the concentration at half of the fitted maximal effect. Put shortly: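 CHO cells stably expressing human HTR2A, plated 18 h, loaded with calcium dye 1 h at 37 C. Agonist mode: compounds added and intracellular calcium fluorescence recorded kinetically for 2 min at 1 sec intervals.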

Sequence of Beta-2 adrenergic receptor (Homo sapiens) (P07550 whole entry, looked up): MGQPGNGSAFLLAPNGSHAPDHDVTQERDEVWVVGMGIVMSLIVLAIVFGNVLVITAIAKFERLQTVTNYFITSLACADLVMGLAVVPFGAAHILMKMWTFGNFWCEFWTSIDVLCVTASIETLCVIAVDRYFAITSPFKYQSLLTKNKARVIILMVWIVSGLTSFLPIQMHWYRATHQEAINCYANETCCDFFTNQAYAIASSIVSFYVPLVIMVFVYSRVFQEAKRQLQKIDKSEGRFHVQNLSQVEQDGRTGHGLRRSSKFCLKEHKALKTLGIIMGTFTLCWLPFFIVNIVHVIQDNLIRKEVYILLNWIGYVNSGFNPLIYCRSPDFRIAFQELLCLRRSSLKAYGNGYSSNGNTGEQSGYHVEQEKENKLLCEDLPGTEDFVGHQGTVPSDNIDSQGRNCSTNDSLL
Sequence of 5-hydroxytryptamine receptor 2A (Homo sapiens) (P28223 whole entry, looked up): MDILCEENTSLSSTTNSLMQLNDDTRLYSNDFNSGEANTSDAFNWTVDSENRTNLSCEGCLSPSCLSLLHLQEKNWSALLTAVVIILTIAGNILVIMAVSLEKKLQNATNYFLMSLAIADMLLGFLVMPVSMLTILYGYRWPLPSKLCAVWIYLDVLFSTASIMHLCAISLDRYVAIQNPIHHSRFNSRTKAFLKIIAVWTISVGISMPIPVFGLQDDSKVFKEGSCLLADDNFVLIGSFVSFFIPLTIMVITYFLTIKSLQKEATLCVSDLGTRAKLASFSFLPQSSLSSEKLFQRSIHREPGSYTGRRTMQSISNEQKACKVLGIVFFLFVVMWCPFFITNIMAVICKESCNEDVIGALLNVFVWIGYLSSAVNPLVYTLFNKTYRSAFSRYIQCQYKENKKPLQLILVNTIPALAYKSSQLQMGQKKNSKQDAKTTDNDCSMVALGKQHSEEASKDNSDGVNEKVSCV
Sequence of KiSS-1 receptor (Homo sapiens) (Q969F8 whole entry, looked up): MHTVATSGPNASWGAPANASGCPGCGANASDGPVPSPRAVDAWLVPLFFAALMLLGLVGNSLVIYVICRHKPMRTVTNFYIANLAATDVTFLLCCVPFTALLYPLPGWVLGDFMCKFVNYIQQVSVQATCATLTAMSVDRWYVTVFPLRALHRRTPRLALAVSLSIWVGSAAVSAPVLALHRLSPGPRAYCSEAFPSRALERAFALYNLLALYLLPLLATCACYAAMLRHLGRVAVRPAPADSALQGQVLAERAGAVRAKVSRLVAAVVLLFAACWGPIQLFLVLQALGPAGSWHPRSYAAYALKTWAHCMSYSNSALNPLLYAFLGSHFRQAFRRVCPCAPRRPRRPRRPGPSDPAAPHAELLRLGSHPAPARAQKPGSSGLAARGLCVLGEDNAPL
Sequence of D(2) dopamine receptor (Homo sapiens) (P14416 whole entry, looked up): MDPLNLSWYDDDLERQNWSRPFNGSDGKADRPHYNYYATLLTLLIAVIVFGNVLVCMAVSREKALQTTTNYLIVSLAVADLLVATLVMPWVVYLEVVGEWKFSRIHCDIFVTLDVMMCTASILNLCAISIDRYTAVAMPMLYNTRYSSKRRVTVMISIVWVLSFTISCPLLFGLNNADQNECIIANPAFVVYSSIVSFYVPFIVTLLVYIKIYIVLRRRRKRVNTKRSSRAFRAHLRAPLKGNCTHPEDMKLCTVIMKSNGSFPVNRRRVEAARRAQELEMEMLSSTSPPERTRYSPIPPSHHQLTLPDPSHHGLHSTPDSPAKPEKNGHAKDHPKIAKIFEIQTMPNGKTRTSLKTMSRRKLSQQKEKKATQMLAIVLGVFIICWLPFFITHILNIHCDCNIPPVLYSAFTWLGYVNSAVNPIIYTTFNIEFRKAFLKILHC
Sequence of Muscarinic acetylcholine receptor M1 (Homo sapiens) (P11229 whole entry, looked up): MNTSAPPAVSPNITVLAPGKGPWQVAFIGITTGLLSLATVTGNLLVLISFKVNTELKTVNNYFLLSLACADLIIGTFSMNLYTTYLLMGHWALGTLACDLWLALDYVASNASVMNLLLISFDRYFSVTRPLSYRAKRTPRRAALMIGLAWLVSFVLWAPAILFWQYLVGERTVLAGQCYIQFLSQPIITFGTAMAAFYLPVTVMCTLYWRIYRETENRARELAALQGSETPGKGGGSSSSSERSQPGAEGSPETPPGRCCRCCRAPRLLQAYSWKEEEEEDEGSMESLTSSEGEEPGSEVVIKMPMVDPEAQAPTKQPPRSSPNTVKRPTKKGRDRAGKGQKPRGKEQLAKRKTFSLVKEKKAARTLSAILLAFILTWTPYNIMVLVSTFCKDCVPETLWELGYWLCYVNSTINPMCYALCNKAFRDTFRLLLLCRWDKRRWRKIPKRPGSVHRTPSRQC
Sequence of Gonadotropin-releasing hormone receptor (Homo sapiens) (P30968 whole entry, looked up): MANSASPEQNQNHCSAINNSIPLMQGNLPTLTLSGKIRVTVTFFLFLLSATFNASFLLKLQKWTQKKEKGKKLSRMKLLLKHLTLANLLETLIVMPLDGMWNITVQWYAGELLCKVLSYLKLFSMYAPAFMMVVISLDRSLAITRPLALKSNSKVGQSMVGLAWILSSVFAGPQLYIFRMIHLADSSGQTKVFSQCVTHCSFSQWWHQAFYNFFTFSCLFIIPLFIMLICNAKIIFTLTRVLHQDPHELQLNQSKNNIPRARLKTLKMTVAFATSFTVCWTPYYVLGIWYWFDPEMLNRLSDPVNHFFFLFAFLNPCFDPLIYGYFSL

Take `CNc1ccc([N+](=O)[O-])cc1`: the Potency result in experiment [1], in [2], in [3], in experiment [4], in [5] and in experiment [6] was “inactive” each time. For the same molecule, the Potency result in [7], in experiment [8], in [9], in [10], in [11] and in experiment [12] was “inactive” throughout. Also, the Potency result in [13], in [14], in experiment [15] and in experiment [16] was “inactive” in each case.

`O=C(Oc1ccccc1)c1cccc(C(=O)Oc2ccccc2)c1`: the Potency in experiment [1] was 1.15 µM (active). Besides, the Potency result in experiment [2], in experiment [3], in experiment [4], in experiment [5], in experiment [6] and in [17] was “inactive” in each case. Besides, the Potency result in experiment [9], in experiment [10] and in experiment [15] was “inactive” throughout.

As for `Nc1ccc2cc(S(=O)(=O)O)cc(O)c2c1N=Nc1ccccc1C(F)(F)F`, the Potency entry in experiment [1], in [2], in experiment [3], in [4], in [5] and in [6] was “inactive” each time. Besides, the Potency entry in experiment [7], in [9], in experiment [10], in [11], in experiment [12] and in experiment [13] was “inactive” each time. The Potency entry in experiment [14] and in experiment [15] was “inactive” in each case.

For the molecule `CCCCOc1ccc(CC(=O)NO)cc1`, the Potency result in experiment [1], in experiment [2], in [3], in experiment [4], in experiment [5] and in experiment [6] was “inactive” in each case. In addition, the Potency entry in experiment [8], in experiment [17], in [9], in [10], in experiment [11] and in experiment [12] was “inactive” throughout. The Potency entry in experiment [14] and in experiment [15] was “inactive” each time.

On to `C[n+]1c2cc(N)ccc2cc2ccc(N)cc21` (tested in a mixture with another compound), for which the Potency was 6.68 µM (active) in experiment [1]; 16.9 µM (active) in experiment [2]; 21.3 µM (active) in experiment [3]; 16.9 µM (active) in experiment [4]; 19 µM (active) in experiment [17]; 19 µM (active) in experiment [10]. In addition, the Potency entry in experiment [5], in experiment [7], in experiment [8] and in experiment [9] was “inactive” each time.

Consider `C#Cc1cccc(Nc2ncnc3cc(OCCOC)c(OCCOC)cc23)c1`, for which the Potency result in [1], in experiment [2], in experiment [3], in experiment [4], in [5] and in experiment [6] was “inactive” each time. Besides, the Potency entry in experiment [7], in experiment [17], in experiment [9], in experiment [13], in experiment [14] and in [15] was “inactive” throughout. Besides, in experiment [16], the Potency entry is “inactive”.

As for `Cc1ccc(-c2cc(C(F)(F)F)nn2-c2ccc(S(N)(=O)=O)cc2)cc1`, the Potency entry in experiment [1], in [2], in experiment [3], in [4], in [5] and in experiment [7] was “inactive” in each case. Further, the Potency entry in [14] and in [15] was “inactive” in each case. For the same molecule, the Potency in [6] is 36.2 µM (active) and inactive; in experiment [13] it was 60.9 µM (active); in experiment [16], 60.9 µM (active) and inactive.

For the molecule `O=C1OC2(c3ccccc31)c1ccc(O)c(Br)c1Oc1c2ccc(O)c1Br`, the Potency result in experiment [1], in [5], in experiment [6], in experiment [7] and in experiment [9] was “inactive” in each case. The Potency in experiment [2] was 13.8 µM (active); in experiment [3], 7.76 µM (active); in experiment [4], 19.5 µM (active); in [17] it was 1.55 µM (active); in [10], 24.5 µM (active); in experiment [13] it was 68.6 µM (active). For the same molecule, the Potency in experiment [15] is 15.4 µM (active).

For the molecule `CC/C=C\C/C=C\C/C=C\CCCCCCCC(=O)OCC`, the Potency in [1] was 70.1 µM (active). Moreover, the Potency entry in experiment [2], in [3], in experiment [4], in experiment [6], in experiment [8] and in experiment [17] was “inactive” in each case. The Potency result in experiment [9], in [10], in experiment [13], in experiment [14], in experiment [15] and in experiment [16] was “inactive” in each case.

Turning to `CN(C)c1ccc(O)c2c1C[C@H]1C[C@H]3[C@H](N(C)C)C(=O)C(C(N)=O)=C(O)[C@@]3(O)C(=O)C1=C2O`, the Potency result in experiment [1], in experiment [2], in experiment [3], in experiment [4], in [5] and in experiment [7] was “inactive” in each case. In addition, the Potency result in [8], in experiment [17], in [9], in experiment [10], in experiment [11] and in experiment [12] was “inactive” in each case. The Potency result in [13], in [15] and in [16] was “inactive” throughout.

For `C=CC(C)(C)CC(=O)OC`, the Potency entry in experiment [1], in experiment [2], in [3], in experiment [4], in experiment [5] and in experiment [6] was “inactive” in each case. In addition, the Potency result in experiment [8], in experiment [17], in experiment [10], in experiment [11], in experiment [13] and in [15] was “inactive” each time. The Potency entry in [16] is “inactive”.

Turning to `Cc1nccn1-c1ccc(Sc2cccc(C3(C(N)=O)CCOCC3)c2)cc1`, the Potency entry in [1], in experiment [2], in [3], in experiment [4], in experiment [6] and in [7] was “inactive” each time. Moreover, the Potency result in experiment [8], in experiment [17], in experiment [10], in experiment [13], in experiment [14] and in experiment [15] was “inactive” throughout.

As for `O=[N+]([O-])c1nccn1CO[C@@H](CO)[C@H](O)CO`, the Potency entry in experiment [1], in experiment [2], in experiment [3], in experiment [4], in experiment [6] and in experiment [7] was “inactive” in each case. Further, the Potency result in experiment [8], in experiment [17], in [9], in [10], in experiment [11] and in [12] was “inactive” throughout. Besides, the Potency entry in [13], in [14], in experiment [15] and in experiment [16] was “inactive” in each case.
